Active and inactive are the calls of the source. How the source made its calls: active means hit-call score of the fitted dose curve at least 0.9, where 1 is the maximum; inactive means score below 0.9.
Assay: APR_HepG2_CellCycleArrest_24hr: Apredica 24-hour HepG2 Assay for Cell Cycle Arrest (AID 2282905);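 further: cell cycle arrest scored as ratio of 2N to 4N nuclear DNA content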
Conditions: imaging, actives raise or lower the signal
Description: APR_HepG2_24hr is a cell-based, multiplexed-readout assay that uses HepG2, a human liver cell line, with measurements taken at 24 hours after chemical dosing in a 384-well plate.APR_HepG2_CellCycleArrest_24hr is one of 10 assay component(s) measured or calculated from the APR_HepG2_24hr assay. It is designed to make measurements of cell phenotype, a form of morphology reporter, as detected with fluorescence intensity signals by HCS Fluorescent Imaging technology.Data from the assay component APR_HepG2_CellCycleArrest_24hr was analyzed into 1 assay endpoint. This assay endpoint, APR_HepG2_CellCycleArrest_24hr, was analyzed with bidirectional fitting relative to DMSO as the negative control and baseline of activity. Using a type of morphology reporter, measures of all nuclear dna for gain or loss-of-signal activity can be used to understand the signaling at the pathway-level as they relate to the gene . Furthermore, this assay endpoint can be referred to as a primary readout, because this assay has produced multiple assay endpoints where this one serves a signaling function. To generalize the intended target to other relatable targets, this assay endpoint is annotated to the cell cycle intended target family, where the subfamily is arrest.
Cells were treated with dimethyl sulfoxide (DMSO) as a solvent control at a final concentration of 0.5% v/v or with compounds in DMSO with a resulting final DMSO concentration of 0.5% v/v. Compound treatment was done at concentrations of 0.39, 0.78, 1.56, 3.12, 6.24, 12.5, 25, 50, 100, and 200 uM in duplicate on each plate. Cells were treated with compounds for 1, 24, or 72 hr. Carbonyl […] m-chloro-phenylhydrazone (CCCP) and taxol were used as positive controls for mitochondrial function and cytoskeletal stability, respectively; DMSO served as the negative control for this experiment. Cells were fixed by the direct addition of 50 uL formaldehyde in Hank's Balanced Salt Solution (HBSS) to a final concentration of 3.7%. After incubation in the fixation medium for 30 min at room temperature (293-298 K), cells were rinsed twice with HBSS and treated with cell permeabilization buffer (16 uL of 0.5% Triton X-100) for 10 min at room temperature (293-298 K) before labeling. For mitochondrial membrane potential and mitochondrial measurements, pre-fixed cells were incubated with 50 uL of MitoTracker Red CMXRos (Invitrogen) at a concentration of 250 nM for 30 min before fixation. In the remaining cases, post-fixed cells were labeled by incubation with a multiplexed mixture of primary antibodies in HBSS for 60 min at room temperature (293-298 K) to detect immunoreactivity of c-Jun (1:500), phospho-histone H3 (1:100), phospho-histone H2A.x (1:200), p53 (1:400), alpha-tubulin (1:200) and Hoechst 33342 (2 ug/mL). Cells were labeled for multiplexed imaging on two separate plates: a) Hoechst 33342, MitoTracker Red, phospho-histone H3, and alpha-tubulin, and b) Hoechst 33342, phospho-histone H2A.x, and c-Jun. A final rinse with HBSS (50 uL) was performed before analysis. The primary and secondary antibodies for the proteins were phospho-histone H3 (rabbit anti-phospho-histone H3 and FITC-donkey anti-rabbit IgG), phospho-histone H2A.x (mouse anti-phospho-histone H2A.x and FITC-donkey anti-mouse IgG), c-Jun (rabbit anti-phospho-c-Jun and Cy3-donkey anti-rabbit IgG), p53 (sheep anti-p53 and Cy5-donkey anti-sheep IgG), alpha-tubulin (mouse anti-alpha-tubulin and Cy5-donkey anti-mouse IgG). These antibodies are available as the CellCiphr HepG2 assay kit (Millipore).Digital images of each well were captured using a Cellomics ArrayScan VTI (Thermo Scientific Cellomics) (0.8 NA objective, 0.63x optical coupler, and XF-93 filter set) at 20x magnification. The images were acquired using the autofocus feature of the ArrayScan instrument, which entails the following steps. First, the camera focuses on channel 1 (Hoechst 33342), where nuclei are identified. Second, a Z offset of 1 um is used for capturing mitochondria (MitoTracker Red). […]

| Structure (SMILES) | outcome | AC50 |
| --- | --- | --- |
| CCCOC(=O)c1ccc(O)cc1 | inactive |  |
| OCCC(F)(F)C(F)(F)C(F)(F)C(F)(F)C(F)(F)C(F)(F)F | inactive |  |
| CCCCCCCCCCCCc1ccccc1S(=O)(=O)O | inactive |  |
| CCCCCCC(=O)O | inactive |  |
| OCCC(F)(F)C(F)(F)C(F)(F)C(F)(F)C(F)(F)C(F)(F)C(F)(F)C(F)(F)F |  | 17.6 µM (active) |
| CCCCC[C@H](O)CC(=O)CCc1ccc(O)c(OC)c1 | inactive |  |
| O=C(OCCOCCOC(=O)c1ccccc1)c1ccccc1 | inactive |  |
| CN1CCN(c2ccccc2/C=C2\SCCN(c3ccc(Cl)c(Cl)c3)C2=O)CC1 | inactive |  |
| CC[C@H](C)[C@@H](C(=O)O)n1sc2ccccc2c1=O | inactive |  |
| c1ccc2c(c1)ccc1ccccc12 | inactive |  |
| c1ccc2cc3c(ccc4ccccc43)cc2c1 |  | 67.6 µM (active) |
| CC(=O)NC1(c2cccc(F)c2)CCN(CC[C@@]2(c3ccc(Cl)c(Cl)c3)CN(c3ccccc3)C(=O)CO2)CC1 |  | 26.3 µM (active) |
| CCCCCCCC(=O)O | inactive |  |
| NC(=O)N(O)[C@@H]1C=C[C@H](Oc2cccc(Oc3ccc(F)cc3)c2)C1 | inactive |  |
| c1ccc2c(c1)Cc1ccccc1-2 | inactive |  |
| CC#C[C@]1(O)CC[C@H]2[C@@H]3CCC4=CC(=O)CCC4=C3[C@@H](c3ccc(N(C)C)cc3)C[C@@]21C | inactive |  |
| C#C[C@]1(O)CC[C@H]2[C@@H]3CCC4=CC(=O)CC[C@@H]4[C@H]3CC[C@@]21C | inactive |  |
| CCCCC(CC)COC(=O)CCCCC(=O)OCC(CC)CCCC (stereo not given) | inactive |  |
| CC(O)CO (stereo not given) | inactive |  |
| CCCCCCCCCCCCN1CCCC1=O |  | 53.5 µM (active) |

| Structure (SMILES) | outcome | AC50 |
| --- | --- | --- |
| CN(C)C=O | inactive |  |
| C[C@@H]1C[C@H]2[C@@H]3CCC4=CC(=O)C=C[C@]4(C)[C@@]3(F)[C@@H](O)C[C@]2(C)[C@@]1(O)C(=O)COP(=O)(O)O | inactive |  |
| CCN(CC)CCNc1ccc(CNC=O)c2sc3ccc(OC)cc3c(=O)c12 |  | 5.68 µM (active) |
| NC(=O)N1C(=O)C(C(=O)c2cc(Cl)cs2)c2cc(F)c(Cl)cc21 (stereo not given) | inactive |  |
| CC(C)(C)c1cccc(C(C)(C)C)c1O | inactive |  |
| CC(C)(C)CC(C)(C)c1ccc(O)c(-n2nc3ccccc3n2)c1 |  | 36.9 µM (active) |
| O=C(O)c1ccccc1C(c1ccc(O)cc1)c1ccc(O)cc1 | inactive |  |
| Nc1cccc2c(N)cccc12 | inactive |  |
| CCCCOCCO | inactive |  |
| OC1CCC(C2CCCCC2)CC1 (stereo not given) | inactive |  |
| Cc1cc(C)c(O)c(C)c1 | inactive |  |
| CC1=C(/C=C/C(C)=C/C=C/C(C)=C/C(=O)O)C(C)(C)CCC1 | inactive |  |
| O=C(O)Cc1cc(I)c(Oc2cc(I)c(O)c(I)c2)c(I)c1 |  | 109 µM (active) |
| Cc1cc(CCN2CCN(c3nsc4ccccc34)CC2)cc2c1NC(=O)CC2(C)C | inactive |  |
| COc1ccc([N+](=O)[O-])cc1N | inactive |  |
| CCCCCCCCCCCCCCCS(=O)(=O)Oc1ccccc1 | inactive |  |
| Oc1cc2ccccc2c2ccccc12 |  | 37.1 µM (active) |
| N#C[C@@H]1CC(F)(F)CN1C(=O)CNC1CC2CCC(C1)N2c1ncccn1 (stereo not given in full) | inactive |  |
| O=C(/C=C/c1ccc(O)cc1)CC(=O)/C=C/c1ccc(O)cc1 | inactive |  |
| Cc1oc(-c2ccccc2)nc1CCOc1ccc(C[C@H](Nc2ccccc2C(=O)c2ccccc2)C(=O)O)cc1 | inactive |  |
